± gives the standard deviation of the averaged measurements. About 5,400 targets were measured; listed, in parts, are those with the largest changes and a random draw of the rest.
Compound: Nc1nc2c(ncn2[C@@H]2O[C@H](COP(=O)(O)OP(=O)(O)OP(=O)(O)O)[C@@H](O)[C@H]2O)c(=O)[nH]1 [guanosine triphosphate]
Test: NP40-soluble protein abundance relative to vehicle (solubility fold change) (ratio); higher = more soluble protein in presence of GTP
How it was run: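 Jurkat crude lysate prepared with a Dounce homogeniser was treated at eight concentrations spanning 0.1 to 10 mM, 10 min at room temperature then 3 min at 37 °C. Solubilisation with 0.8% NP40 and benzonase and ultracentrifugation preceded TMT labelling of the supernatant for LC-MS/MS. Fold change against the detergent-processed vehicle was determined per replicate from vsn-normalised intensities, across three independent experiments.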

Chain of UniProt P49840 (P49840 whole entry, looked up): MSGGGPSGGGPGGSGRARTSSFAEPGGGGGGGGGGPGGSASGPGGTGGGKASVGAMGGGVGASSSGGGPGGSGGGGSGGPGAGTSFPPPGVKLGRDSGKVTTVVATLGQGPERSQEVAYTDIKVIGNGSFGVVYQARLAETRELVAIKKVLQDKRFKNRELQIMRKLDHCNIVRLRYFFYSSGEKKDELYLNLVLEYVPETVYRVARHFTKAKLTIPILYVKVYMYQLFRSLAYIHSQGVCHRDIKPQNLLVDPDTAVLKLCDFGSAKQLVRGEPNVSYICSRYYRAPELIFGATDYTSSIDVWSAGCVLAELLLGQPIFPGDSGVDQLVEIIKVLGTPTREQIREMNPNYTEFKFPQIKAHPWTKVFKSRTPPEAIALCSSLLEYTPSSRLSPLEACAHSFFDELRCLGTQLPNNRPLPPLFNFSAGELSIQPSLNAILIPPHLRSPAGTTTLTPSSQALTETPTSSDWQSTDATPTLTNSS
Chain of UniProt P13051 (P13051 whole entry): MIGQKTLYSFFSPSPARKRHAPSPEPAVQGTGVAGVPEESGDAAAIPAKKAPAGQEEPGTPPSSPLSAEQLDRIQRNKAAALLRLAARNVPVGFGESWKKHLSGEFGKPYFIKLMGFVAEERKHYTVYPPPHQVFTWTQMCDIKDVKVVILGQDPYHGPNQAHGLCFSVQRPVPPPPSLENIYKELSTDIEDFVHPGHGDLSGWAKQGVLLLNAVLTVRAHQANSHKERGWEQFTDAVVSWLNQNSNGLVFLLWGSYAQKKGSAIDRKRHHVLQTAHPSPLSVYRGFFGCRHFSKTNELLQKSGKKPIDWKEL
Chain of UniProt O60830 (O60830 whole entry, one chain of several): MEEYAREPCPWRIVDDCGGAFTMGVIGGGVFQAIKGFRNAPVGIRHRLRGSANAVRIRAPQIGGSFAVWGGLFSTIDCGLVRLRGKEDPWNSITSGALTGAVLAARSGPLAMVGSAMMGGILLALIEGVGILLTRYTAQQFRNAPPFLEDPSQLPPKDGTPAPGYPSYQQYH
Chain of UniProt P27144 (P27144 whole entry): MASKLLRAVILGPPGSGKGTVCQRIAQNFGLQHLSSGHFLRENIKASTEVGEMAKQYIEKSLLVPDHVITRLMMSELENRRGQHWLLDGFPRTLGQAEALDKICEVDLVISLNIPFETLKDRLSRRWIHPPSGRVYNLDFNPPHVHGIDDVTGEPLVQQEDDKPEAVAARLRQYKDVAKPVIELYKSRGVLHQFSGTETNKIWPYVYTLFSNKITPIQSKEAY
Chain of UniProt Q9NXW2 (Q9NXW2 whole entry, one chain of several): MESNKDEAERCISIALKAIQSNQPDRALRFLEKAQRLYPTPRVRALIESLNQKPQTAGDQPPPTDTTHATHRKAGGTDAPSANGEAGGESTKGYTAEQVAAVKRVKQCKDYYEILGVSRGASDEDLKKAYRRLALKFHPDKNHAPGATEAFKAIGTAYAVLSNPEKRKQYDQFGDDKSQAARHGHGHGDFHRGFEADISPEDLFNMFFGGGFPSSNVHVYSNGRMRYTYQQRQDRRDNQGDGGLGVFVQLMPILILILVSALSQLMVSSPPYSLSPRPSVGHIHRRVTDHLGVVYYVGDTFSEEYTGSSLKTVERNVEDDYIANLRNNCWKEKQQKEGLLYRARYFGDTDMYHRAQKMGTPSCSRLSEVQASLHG
Chain of UniProt O96028 (O96028 whole entry): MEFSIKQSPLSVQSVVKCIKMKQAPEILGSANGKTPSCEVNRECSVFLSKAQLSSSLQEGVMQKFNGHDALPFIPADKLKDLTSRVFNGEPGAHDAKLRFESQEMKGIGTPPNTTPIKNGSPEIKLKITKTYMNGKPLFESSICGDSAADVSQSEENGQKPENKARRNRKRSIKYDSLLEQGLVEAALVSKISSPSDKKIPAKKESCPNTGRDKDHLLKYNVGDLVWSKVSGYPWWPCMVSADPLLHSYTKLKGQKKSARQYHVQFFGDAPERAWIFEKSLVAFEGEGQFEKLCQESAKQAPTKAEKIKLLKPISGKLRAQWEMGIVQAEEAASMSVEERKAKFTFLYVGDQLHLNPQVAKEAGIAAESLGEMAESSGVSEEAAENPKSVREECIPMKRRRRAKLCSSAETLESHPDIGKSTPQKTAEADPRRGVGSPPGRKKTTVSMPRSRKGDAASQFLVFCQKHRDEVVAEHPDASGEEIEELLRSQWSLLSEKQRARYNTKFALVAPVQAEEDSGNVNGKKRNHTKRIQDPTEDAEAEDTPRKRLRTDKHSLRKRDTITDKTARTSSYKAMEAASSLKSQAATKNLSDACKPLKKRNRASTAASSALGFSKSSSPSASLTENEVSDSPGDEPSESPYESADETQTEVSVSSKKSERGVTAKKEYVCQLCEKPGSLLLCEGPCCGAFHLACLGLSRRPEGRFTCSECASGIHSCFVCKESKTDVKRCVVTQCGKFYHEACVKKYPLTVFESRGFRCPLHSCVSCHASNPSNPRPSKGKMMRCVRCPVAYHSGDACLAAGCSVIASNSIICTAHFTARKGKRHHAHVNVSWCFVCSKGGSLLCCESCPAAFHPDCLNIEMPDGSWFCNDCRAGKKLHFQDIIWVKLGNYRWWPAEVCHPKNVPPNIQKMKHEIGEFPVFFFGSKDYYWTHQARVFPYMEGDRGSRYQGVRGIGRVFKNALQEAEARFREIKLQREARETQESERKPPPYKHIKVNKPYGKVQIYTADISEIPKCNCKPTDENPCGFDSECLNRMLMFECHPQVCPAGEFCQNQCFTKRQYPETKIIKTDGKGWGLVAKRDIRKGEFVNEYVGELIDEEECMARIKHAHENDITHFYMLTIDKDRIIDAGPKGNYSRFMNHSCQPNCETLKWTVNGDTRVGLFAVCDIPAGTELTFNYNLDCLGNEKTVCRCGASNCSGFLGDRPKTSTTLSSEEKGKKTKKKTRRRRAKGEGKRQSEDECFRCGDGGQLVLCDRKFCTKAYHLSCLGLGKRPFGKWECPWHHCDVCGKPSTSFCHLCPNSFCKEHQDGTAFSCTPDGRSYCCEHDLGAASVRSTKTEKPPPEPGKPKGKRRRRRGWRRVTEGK
Chain of UniProt P46109 (P46109 whole entry): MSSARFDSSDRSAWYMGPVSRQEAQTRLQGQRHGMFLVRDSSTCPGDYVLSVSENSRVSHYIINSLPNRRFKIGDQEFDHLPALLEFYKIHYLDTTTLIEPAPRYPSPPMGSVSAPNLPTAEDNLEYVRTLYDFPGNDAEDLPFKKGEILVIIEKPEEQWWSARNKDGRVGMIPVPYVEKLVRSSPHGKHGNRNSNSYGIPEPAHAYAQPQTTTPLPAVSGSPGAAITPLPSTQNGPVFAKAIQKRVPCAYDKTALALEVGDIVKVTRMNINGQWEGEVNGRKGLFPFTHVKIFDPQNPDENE
Chain of UniProt P22087 (P22087 whole entry, one chain of several): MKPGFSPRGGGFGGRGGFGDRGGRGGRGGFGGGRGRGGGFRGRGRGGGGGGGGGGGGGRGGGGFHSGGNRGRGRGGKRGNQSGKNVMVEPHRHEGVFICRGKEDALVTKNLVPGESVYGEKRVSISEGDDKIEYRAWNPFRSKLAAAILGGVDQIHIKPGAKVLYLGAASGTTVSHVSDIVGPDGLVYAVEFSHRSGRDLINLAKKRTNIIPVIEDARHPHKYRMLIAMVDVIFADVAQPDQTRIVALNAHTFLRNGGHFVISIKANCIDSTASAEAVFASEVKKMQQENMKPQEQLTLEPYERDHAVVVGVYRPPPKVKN
Chain of UniProt P26368 (P26368 whole entry): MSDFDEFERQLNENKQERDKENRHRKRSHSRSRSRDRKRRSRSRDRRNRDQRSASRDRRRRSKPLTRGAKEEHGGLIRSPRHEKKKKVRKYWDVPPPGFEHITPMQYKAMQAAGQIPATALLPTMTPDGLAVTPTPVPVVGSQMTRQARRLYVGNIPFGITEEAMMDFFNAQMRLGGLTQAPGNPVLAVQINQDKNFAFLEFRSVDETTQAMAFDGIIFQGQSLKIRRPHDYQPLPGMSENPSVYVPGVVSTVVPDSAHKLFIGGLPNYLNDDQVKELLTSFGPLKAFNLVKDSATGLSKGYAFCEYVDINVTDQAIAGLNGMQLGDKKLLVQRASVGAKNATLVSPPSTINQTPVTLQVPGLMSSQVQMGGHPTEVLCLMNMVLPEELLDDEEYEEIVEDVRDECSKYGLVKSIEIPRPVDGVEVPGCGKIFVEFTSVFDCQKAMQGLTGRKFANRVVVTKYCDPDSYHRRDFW
Chain of UniProt O43865 (O43865 whole entry): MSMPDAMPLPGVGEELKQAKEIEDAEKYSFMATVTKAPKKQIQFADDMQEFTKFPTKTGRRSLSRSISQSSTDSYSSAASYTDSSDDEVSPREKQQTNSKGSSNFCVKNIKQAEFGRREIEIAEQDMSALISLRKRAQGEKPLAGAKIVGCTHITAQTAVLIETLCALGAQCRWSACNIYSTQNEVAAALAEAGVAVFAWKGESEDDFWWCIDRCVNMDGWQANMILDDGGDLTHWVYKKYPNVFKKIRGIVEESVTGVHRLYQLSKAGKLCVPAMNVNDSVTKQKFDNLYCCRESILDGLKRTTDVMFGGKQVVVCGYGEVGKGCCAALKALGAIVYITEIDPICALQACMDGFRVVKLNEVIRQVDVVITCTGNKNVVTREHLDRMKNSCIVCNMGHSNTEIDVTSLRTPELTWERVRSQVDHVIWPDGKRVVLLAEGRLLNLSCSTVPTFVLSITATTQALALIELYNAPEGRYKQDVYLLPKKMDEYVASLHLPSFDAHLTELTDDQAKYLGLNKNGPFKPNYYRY
Chain of UniProt Q9BQE5 (Q9BQE5 whole entry, one chain of several): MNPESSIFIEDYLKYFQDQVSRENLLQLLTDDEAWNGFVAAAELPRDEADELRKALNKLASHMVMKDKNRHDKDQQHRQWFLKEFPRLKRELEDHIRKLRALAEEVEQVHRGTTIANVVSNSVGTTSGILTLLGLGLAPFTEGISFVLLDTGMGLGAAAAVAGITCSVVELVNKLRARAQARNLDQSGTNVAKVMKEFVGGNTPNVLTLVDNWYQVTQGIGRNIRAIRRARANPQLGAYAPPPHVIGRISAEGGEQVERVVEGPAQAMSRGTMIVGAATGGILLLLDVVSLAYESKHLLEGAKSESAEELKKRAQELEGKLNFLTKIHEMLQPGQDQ

Target	NP40-soluble protein abundance (concentration: 0.1mM)	NP40-soluble protein abundance (concentration: 0.5mM)	NP40-soluble protein abundance (concentration: 1mM)	NP40-soluble protein abundance (concentration: 2mM)	NP40-soluble protein abundance (concentration: 4mM)	NP40-soluble protein abundance (concentration: 6mM)	NP40-soluble protein abundance (concentration: 8mM)	NP40-soluble protein abundance (concentration: 10mM)
UniProt P26368|P26368-2	1.21 ± 0.06	1.64 ± 0.23	1.67 ± 0.25	1.69 ± 0.25	1.7 ± 0.29	1.75 ± 0.25	1.73 ± 0.29	1.71 ± 0.26
NDUFS4 (UniProt O43181)	1 ± 0.029	1.047 ± 0.0028	1.08 ± 0.053	1.12 ± 0.1	1.09 ± 0.12	1.1 ± 0.12	1.14 ± 0.18	1.1 ± 0.15
UniProt O95793|O95793-2	0.997 ± 0.045	1.02 ± 0.044	1.1 ± 0.079	1.18 ± 0.076	1.33 ± 0.11	1.42 ± 0.13	1.54 ± 0.2	1.82 ± 0.31
EEF2K (UniProt O00418)	0.988 ± 0.074	1.01 ± 0.058	0.944 ± 0.02	0.954 ± 0.044	0.913 ± 0.028	0.951 ± 0.052	0.949 ± 0.068	0.941 ± 0.039
UniProt P13051|P13051-2	0.9724 ± 0.0086	0.946 ± 0.019	0.944 ± 0.073	0.91 ± 0.062	0.886 ± 0.075	0.892 ± 0.07	0.893 ± 0.036	0.863 ± 0.1
J3KPS0|Q9NXW2|Q9NXW2-2 (UniProt Q9NXW2)	1.01 ± 0.065	0.995 ± 0.088	0.984 ± 0.083	0.935 ± 0.064	0.913 ± 0.066	0.918 ± 0.1	0.967 ± 0.082	0.925 ± 0.063
H7BYN4|Q02241|Q02241-2|Q02241-3 (UniProt Q02241)	1.1 ± 0.048	1.03 ± 0.036	1.0707 ± 0.00082	1.09 ± 0.021	1.114 ± 0.0076	1.13 ± 0.046	1.12 ± 0.084	1.09 ± 0.041
UniProt O60508|Q5SRN1	1.07 ± 0.031	1.1 ± 0.017	1.09 ± 0.022	1.072 ± 0.0076	1.05 ± 0.034	1.07 ± 0.053	1.11 ± 0.013	1.08 ± 0.042
UniProt O75400|O75400-2|O75400-3	1.02 ± 0.05	1.11 ± 0.036	1.23 ± 0.083	1.25 ± 0.076	1.37 ± 0.21	1.52 ± 0.24	1.81 ± 0.37	1.89 ± 0.41
UniProt O96028|O96028-3|O96028-5	1.04 ± 0.032	1.06 ± 0.049	1.19 ± 0.027	1.26 ± 0.027	1.44 ± 0.053	1.49 ± 0.047	1.59 ± 0.067	1.69 ± 0.062
UniProt P49840	0.981 ± 0.028	1.03 ± 0.029	0.913 ± 0.022	0.939 ± 0.02	0.921 ± 0.044	0.925 ± 0.021	0.875 ± 0.051	0.888 ± 0.051
UniProt O60830|O60830-2|V9GYS0	1.82 ± 0.63	1 ± 0.039	0.957 ± 0.15	1.01 ± 0.13	1 ± 0.11	0.969 ± 0.13	0.942 ± 0.051	0.955 ± 0.045
UniProt P49588|P49588-2	0.95 ± 0.017	0.981 ± 0.025	0.928 ± 0.032	0.895 ± 0.034	0.876 ± 0.043	0.905 ± 0.041	0.877 ± 0.04	0.848 ± 0.052
UniProt O43865	0.969 ± 0.025	0.99 ± 0.044	0.959 ± 0.057	0.944 ± 0.025	0.914 ± 0.021	0.955 ± 0.029	0.973 ± 0.056	0.98 ± 0.047
CRKL (UniProt P46109)	0.973 ± 0.029	0.958 ± 0.058	0.967 ± 0.092	0.932 ± 0.073	0.921 ± 0.076	0.906 ± 0.089	0.923 ± 0.093	0.876 ± 0.086
J3KNV1|O60281|O60281-2 (UniProt O60281)	1.06 ± 0.041	1.05 ± 0.095	1.12 ± 0.066	1.09 ± 0.13	1.02 ± 0.051	1.04 ± 0.15	1.07 ± 0.057	1.05 ± 0.036
STMN1 (UniProt P16949)	0.911 ± 0.0092	0.899 ± 0.048	0.994 ± 0.014	0.909 ± 0.042	0.85 ± 0.069	0.935 ± 0.1	0.971 ± 0.089	0.995 ± 0.041
H7C0Q6|Q9C037|Q9C037-2|Q9C037-3 (UniProt Q9C037)	1.08 ± 0.076	1.037 ± 0.0073	1.03 ± 0.068	0.998 ± 0.052	0.968 ± 0.069	0.981 ± 0.063	0.979 ± 0.07	0.918 ± 0.074
UniProt O94964-2|O94964|O94964-4|X6R3R3	1.05 ± 0.11	0.998 ± 0.13	1.139 ± 0.011	1.07 ± 0.025	1.09 ± 0.047	1.03 ± 0.037	1.12 ± 0.072	0.994 ± 0.041
SFPQ (UniProt P23246)	0.998 ± 0.053	0.989 ± 0.086	1.03 ± 0.13	1.23 ± 0.14	1.61 ± 0.22	1.85 ± 0.28	2 ± 0.35	2.04 ± 0.36
J3KQL8|Q9BQE5 (UniProt Q9BQE5)	0.987 ± 0.019	1.01 ± 0.041	0.984 ± 0.054	0.956 ± 0.058	0.917 ± 0.044	0.982 ± 0.05	0.957 ± 0.045	0.928 ± 0.051
UniProt O14776|O14776-2	0.97 ± 0.042	0.962 ± 0.056	0.979 ± 0.047	0.953 ± 0.083	0.989 ± 0.079	1.01 ± 0.084	1.05 ± 0.05	1.04 ± 0.071
HMGN2 (UniProt P05204)	0.992 ± 0.2	1 ± 0.14	1.31 ± 0.23	1.46 ± 0.35	1.5 ± 0.11	1.89 ± 0.35	1.7 ± 0.41	2.68 ± 0.3
UniProt O43760|O43760-2	0.957 ± 0.086	0.909 ± 0.12	0.911 ± 0.076	0.915 ± 0.083	0.908 ± 0.088	0.852 ± 0.11	0.843 ± 0.15	0.884 ± 0.091
AK4 (UniProt P27144)	0.983 ± 0.072	0.887 ± 0.088	1.03 ± 0.042	1 ± 0.075	1.03 ± 0.11	0.987 ± 0.11	0.975 ± 0.16	0.983 ± 0.11
HIST1H1C (UniProt P16403)	0.984 ± 0.038	1.11 ± 0.074	1.18 ± 0.072	1.22 ± 0.048	1.23 ± 0.096	1.38 ± 0.074	1.26 ± 0.1	1.78 ± 0.15
M0R2U2|P22087 (UniProt P22087)	1.02 ± 0.054	1.03 ± 0.032	1.08 ± 0.068	1.21 ± 0.056	1.52 ± 0.068	1.77 ± 0.082	2.13 ± 0.11	2.47 ± 0.083

From the supplement of paper PMC6411743
